# Experimental data as given in PubChem BioAssay (NCI).
# About 83,000 compounds went through this panel and 20% of them were active in at least one assay; those are over-represented in the sample as a whole.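 Treatment: one concentration, 48 hours, 96-well format. Scoring: percent growth, with anything below 10 considered active.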 A number with no mark means an inactive call. The source made the active and inactive calls.
# System: HL-60(TB) leukemia
# Test: NCI-60 one-dose screen, 48 h (100 = growth as untreated, 0 = no growth, -100 = all killed)
# Details: 10 µM unless noted
row,Compound,growth
1,Cc1c(Cl)cc(-n2c(=O)c3ccccc3c3ccccc3c2=O)cc1Cl,90.8%
2,Cn1c(=O)c2c(-c3ccccc3F)n(-c3ccc4c(c3)OCO4)cc2n(C)c1=O,90.2%
3,Cc1c(-c2cnc3ccc(Cl)cc3c2C(=O)O)nnn1-c1ccc(Cl)cc1,96.2%
4,Cc1ccc2cc3c(N)c4c(C)ccc(C)c4nc3nc2c1,12.6%
5,Cc1[nH]ccc2cc3nc4ccccc4c3cc12,16.4%
6,CCC(C)(c1cc(C(C)(C)C)c(O)c(C(C)(C)C)c1)c1cc(C(C)(C)C)c(O)c(C(C)(C)C)c1,99.3%
7,O=C(O)c1cc(C(=O)O)cc([N+](=O)[O-])c1,94.5%
8,CCCCC(CC)CN=C(N)NC(N)=NCCCCCCN=C(N)NC(N)=NCC(CC)CCCC (centres undefined),-76.8% (active)
9,O=C(NCCNc1nccc(-n2ccc3cccnc32)n1)c1ccc(C(F)(F)F)cc1,107%
10,COc1cc(/C=C/C(=O)c2c(-c3ccc(Cl)cc3)nc3sc(C)nn23)cc(OC)c1OC,50.6%
11,CN(Cc1cnc2nc(N)nc(N)c2n1)c1ccc(C(=O)NC(CCC(=O)O)C(=O)O)cc1 (centres undefined),29.5%
12,C#CCOc1cccc(Nc2ncnc3ccc(NC(=O)C=C)cc23)c1,29.3%
13,COc1cc(/C=C2\C(=O)Nc3ccc(Br)cc32)cc(OC)c1OC,73.5%
14,CC(=O)O[C@H]1CC[C@]2(C)[C@H]3CC=C4[C@@H]5[C@H](C)[C@@H](C)CC[C@]5(C(=O)NCCNCCNCCN)CC[C@@]4(C)[C@]3(C)CC[C@H]2C1(C)C,81.6%
